# According to PubChem BioAssay (NCATS):
# Inconclusive results are not listed. Where a call stands in place of a potency, no number is given. Activity calls are given as the source filed them. Unless noted, the call rests on the fitted dose curve; in most records, active means well fitted curve in the direction sought with a large enough effect; inconclusive means small, poorly fitted or top-dose-only effect, or another doubt; inactive means no such curve, though single readings can be large; an effect the other way counts as inactive or inconclusive.
# How the values were obtained:
# [1] = NCATS anti-infectives library activity on HEK293 viability as a counter-qHTS vs the C. elegans viability qHTS (AID 1745854)
# Summary of the method: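 CellTiter-Glo luminescence, read on a CCD imager, scored viability of HEK293 cells after 24 hr compound exposure at 37C. Library tested in several concentrations, 1:5 steps, up to 41.7 uM; digitonin served as control.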
# [2] = NCATS anti-infectives library activity on the primary C. elegans qHTS viability assay (AID 1745855; calls by dose curve); conditions: C. elegans worm area imaging, day 7; at 41.8 µM (top of the series) unless noted
# Summary of the method: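 Titration-based screen in worms: eggs hatched overnight in M9, L1 larvae fed TOP10 capsules in S medium with compound, incubated 21 °C for 7 days; fluorescent objects gated by size and intensity at days 0, 3 and 7.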
# [3] = target: Metallo-beta-lactamase type 2 (Klebsiella pneumoniae) (UniProt C7C422); test: qHTS to identify inhibitors of the New Delhi Metallo-beta-lactamase (NDM): assay validation screen against the NCATS LOPAC Collection (AID 1794843); further: potency means the concentration at half of the fitted maximal effect
# Sequence of Metallo-beta-lactamase type 2 (Klebsiella pneumoniae) (C7C422 whole entry, looked up): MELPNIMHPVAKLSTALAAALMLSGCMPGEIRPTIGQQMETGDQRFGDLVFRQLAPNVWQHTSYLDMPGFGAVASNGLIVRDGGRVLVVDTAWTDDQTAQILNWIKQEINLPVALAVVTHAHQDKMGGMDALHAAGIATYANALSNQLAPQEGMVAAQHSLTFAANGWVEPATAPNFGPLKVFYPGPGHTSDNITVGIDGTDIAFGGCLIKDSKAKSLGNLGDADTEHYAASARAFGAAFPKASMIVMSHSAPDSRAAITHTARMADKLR
# Summary of the method: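 Enzyme 2 nM final, 50 mM HEPES pH 7.0, 1 uM ZnSO4, 0.01% Tween20; cpds in DMSO, preincub w/ enzyme; + nitrocefin (50 uM stock); A485 at plateau; no-enzyme column as blank.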
# [4] = target: Glutathione peroxidase 1 (Homo sapiens) (UniProt P07203); test: Primary qHTS Assay for Inhibitors of Recombinant Selenoprotein Glutathione Peroxidase 1 (GPX1) (AID 1845191); further: nearly all actives have a fitted effect of over 65% in size; further: potency means the concentration at half of the fitted maximal effect
# Sequence of Glutathione peroxidase 1 (Homo sapiens) (P07203 whole entry, looked up): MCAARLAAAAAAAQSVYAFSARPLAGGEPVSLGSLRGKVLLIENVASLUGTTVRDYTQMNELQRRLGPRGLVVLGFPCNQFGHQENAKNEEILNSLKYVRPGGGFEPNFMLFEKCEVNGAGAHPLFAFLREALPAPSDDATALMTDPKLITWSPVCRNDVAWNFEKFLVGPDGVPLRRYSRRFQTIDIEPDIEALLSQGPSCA
# Summary of the method: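 GR-coupled readout: NADPH consumption tracked by fluorescence, ex 340/em 450 nm, at t=0 and after 15 min at RT. Final mix 10 nM GPX1, 1 mM GSH, 0.5 mM CHP, 0.5 mM NADPH, 100 nM GR, 0.01% BSA, following 30 min enzyme–compound preincubation.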
# [5] = target: Phospholipid hydroperoxide glutathione peroxidase GPX4 (Homo sapiens) (UniProt P36969); test: Primary qHTS Assay for Inhibitors of Recombinant Selenoprotein Glutathione Peroxidase 4 (GPX4) (AID 1845192); further: nearly all actives have a fitted effect of over 65% in size; further: potency means the concentration at half of the fitted maximal effect
# Sequence of Phospholipid hydroperoxide glutathione peroxidase GPX4 (Homo sapiens) (P36969 whole entry, looked up): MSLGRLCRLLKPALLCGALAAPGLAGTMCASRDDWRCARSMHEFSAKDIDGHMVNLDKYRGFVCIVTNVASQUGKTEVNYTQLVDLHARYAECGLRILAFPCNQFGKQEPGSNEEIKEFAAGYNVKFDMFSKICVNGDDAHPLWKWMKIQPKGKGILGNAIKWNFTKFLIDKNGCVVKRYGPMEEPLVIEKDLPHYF
# Summary of the method: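 Steps: GPX4 plus compound, 30 min RT; add GR/GSH/NADPH master mix; start with cumene hydroperoxide; read 340/450 nm fluorescence at 0 and 15 min. Finals were 200 nM GPX4, 1 mM GSH, 0.5 mM CHP, 0.5 mM NADPH, 100 nM GR.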
# [6] = target: Nicotinamide N-methyltransferase (Homo sapiens) (UniProt P40261); test: Confirmatory Screen for Target Class Profiling of Small Molecule Inhibitors of Methyltransferases (AID 1745852); conditions: MTase-Glo luminescence, SAH detection, recombinant enzyme; measured here: NNMT max response; stronger effect = lower value
# Sequence of Nicotinamide N-methyltransferase (Homo sapiens) (P40261 whole entry, looked up): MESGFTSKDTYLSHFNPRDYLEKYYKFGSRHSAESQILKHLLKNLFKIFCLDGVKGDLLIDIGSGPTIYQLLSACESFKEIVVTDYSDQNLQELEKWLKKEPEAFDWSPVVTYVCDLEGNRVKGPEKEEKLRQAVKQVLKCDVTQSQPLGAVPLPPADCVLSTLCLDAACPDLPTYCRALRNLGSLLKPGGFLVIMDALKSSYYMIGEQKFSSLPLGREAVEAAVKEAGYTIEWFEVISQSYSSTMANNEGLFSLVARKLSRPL
# [7] = target: Phenylethanolamine N-methyltransferase (Homo sapiens) (UniProt P11086); test: as above; conditions: MTase-Glo luminescence, SAH detection, recombinant enzyme; measured here: PNMT max response; stronger effect = lower value
# Sequence of Phenylethanolamine N-methyltransferase (Homo sapiens) (P11086 whole entry, looked up): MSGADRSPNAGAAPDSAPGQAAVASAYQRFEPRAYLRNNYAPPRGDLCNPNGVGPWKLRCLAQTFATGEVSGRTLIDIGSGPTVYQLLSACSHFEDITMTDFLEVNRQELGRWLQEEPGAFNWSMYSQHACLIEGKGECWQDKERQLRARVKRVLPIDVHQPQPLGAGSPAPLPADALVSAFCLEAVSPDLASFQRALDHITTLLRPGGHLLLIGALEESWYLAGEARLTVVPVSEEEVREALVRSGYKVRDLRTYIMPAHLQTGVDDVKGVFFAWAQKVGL
# [8] = Viability counterscreen for antagonist of constitutive androstane receptor (CAR) against the NCATS DSHEA and TCM libraries (AID 1794837);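 further: compound exposure lasted 24 h before viability reading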
# Summary of the method: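 HepG2-CYP2B6-hCAR cells, 2,500/well, were exposed 24 hr at 37C to substances together with 48 uM CITCO (final). Viability was read as CellTiter-Fluor fluorescence (Ex/Em 405/540 nm) after 1 hr.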
# [9] = Viability counterscreen for agonist of constitutive androstane receptor (CAR) against the NCATS DSHEA and TCM libraries (AID 1794838);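 further: HepG2 cells with CYP2B6 reporter and hCAR plus 0.75 µM PK11195 antagonist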
# Summary of the method: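 HepG2-CYP2B6-hCAR cells (2,500/well) treated 24 h at 37C with compounds plus 0.75 uM PK11195; viability read by CellTiter-Fluor fluorescence, Ex/Em 405/540 nm.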
# [10] = target: Nuclear receptor subfamily 1 group I member 3 (Homo sapiens) (UniProt Q14994); test: Primary qHTS for agonist of constitutive androstane receptor (CAR) against the NCATS DSHEA and TCM libraries (AID 1794839);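 further: HepG2 cells expressing human CAR with a CYP2B6 reporter plus PK11195 antagonist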
# Sequence of Nuclear receptor subfamily 1 group I member 3 (Homo sapiens) (Q14994 whole entry, looked up): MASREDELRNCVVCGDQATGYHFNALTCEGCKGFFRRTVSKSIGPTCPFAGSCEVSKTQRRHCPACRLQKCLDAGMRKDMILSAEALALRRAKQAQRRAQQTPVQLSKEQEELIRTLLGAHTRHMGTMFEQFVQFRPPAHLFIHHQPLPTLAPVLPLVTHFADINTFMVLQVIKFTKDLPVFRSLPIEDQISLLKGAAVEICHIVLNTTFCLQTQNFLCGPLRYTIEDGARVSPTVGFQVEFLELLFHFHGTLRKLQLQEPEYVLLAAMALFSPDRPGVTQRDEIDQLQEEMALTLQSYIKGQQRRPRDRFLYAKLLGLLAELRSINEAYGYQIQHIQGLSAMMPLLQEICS
# Summary of the method: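 HepG2-CYP2B6-hCAR cells, 2,500/well, attached 5 h, then dosed with 0.75 µM PK11195 (final) for 24 h at 37 °C. Luciferase luminescence read (ONE-Glo); CellTiter-Fluor viability (Ex/Em 405/540 nm) in same wells; CITCO positive control.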
# [11] = HepG2 viability counterscreen (readout 2: ATP content) against the NCATS DSHEA and TCM libraries (AID 1794840)
# Summary of the method: (§1)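 HepG2 cells, 1,000/well, attached ~4 h, then exposed ~24 h at 37C to substances. Protease activity read by fluorescence of 25 uM GF-AFC (Ex/Em 380/510 nm) after 30 min; ATP then by CellTiter-Glo luminescence.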
# [12] = HepG2 viability counterscreen (readout 1: protease activity) against the NCATS DSHEA and TCM libraries (AID 1794841);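 further: cells exposed to compounds for about 24 h before the protease read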
# Summary of the method: as §1
# [13] = target: Cytochrome P450 3A4 (Homo sapiens) (UniProt P08684); test: qHTS for inhibitors of CYP3A4 against the NCATS DSHEA and TCM libraries (AID 1919971);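 further: inhibition lowers luminescence from luciferin made by CYP3A4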
# Sequence of Cytochrome P450 3A4 (Homo sapiens) (P08684 whole entry, looked up): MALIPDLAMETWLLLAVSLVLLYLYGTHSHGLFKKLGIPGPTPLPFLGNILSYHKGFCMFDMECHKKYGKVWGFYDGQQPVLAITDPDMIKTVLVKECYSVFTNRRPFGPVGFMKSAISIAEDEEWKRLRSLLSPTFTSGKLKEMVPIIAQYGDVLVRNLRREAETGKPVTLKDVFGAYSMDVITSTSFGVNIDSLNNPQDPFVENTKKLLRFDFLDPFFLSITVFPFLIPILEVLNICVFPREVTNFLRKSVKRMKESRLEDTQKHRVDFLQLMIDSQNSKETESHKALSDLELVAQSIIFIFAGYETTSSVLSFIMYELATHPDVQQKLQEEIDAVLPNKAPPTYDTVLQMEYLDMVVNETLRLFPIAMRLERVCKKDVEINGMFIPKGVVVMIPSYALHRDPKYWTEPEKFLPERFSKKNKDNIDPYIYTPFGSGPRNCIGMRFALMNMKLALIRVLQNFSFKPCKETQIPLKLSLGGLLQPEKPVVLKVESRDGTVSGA
# Summary of the method: (§2)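 Substances were tested against enzyme with a pro-luciferin substrate; minus-enzyme wells served as background. After NADPH-initiated oxidation (30-45 min, RT), light was generated with P450-Glo reagent.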
# [14] = target: Cytochrome P450 2D6 (Homo sapiens) (UniProt P10635); test: qHTS for inhibitors of CYP2D6 against the NCATS DSHEA and TCM libraries (AID 1919972)
# Sequence of Cytochrome P450 2D6 (Homo sapiens) (P10635 whole entry, looked up): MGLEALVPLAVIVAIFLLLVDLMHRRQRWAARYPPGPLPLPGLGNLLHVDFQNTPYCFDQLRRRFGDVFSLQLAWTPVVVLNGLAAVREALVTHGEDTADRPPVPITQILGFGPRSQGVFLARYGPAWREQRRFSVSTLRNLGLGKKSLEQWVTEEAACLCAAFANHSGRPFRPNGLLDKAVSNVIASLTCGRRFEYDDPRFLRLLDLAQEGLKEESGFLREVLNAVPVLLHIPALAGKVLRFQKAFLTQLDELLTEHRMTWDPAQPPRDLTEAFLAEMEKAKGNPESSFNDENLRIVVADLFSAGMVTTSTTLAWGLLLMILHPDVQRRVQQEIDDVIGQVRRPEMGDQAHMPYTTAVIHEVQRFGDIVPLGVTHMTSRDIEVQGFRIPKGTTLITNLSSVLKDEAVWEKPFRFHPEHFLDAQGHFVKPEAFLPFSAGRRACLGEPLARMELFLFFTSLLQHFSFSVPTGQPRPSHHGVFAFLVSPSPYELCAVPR
# Summary of the method: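 qHTS, concentration–response format with most substances from 19.5 nM. CYP2D6 + pro-luciferin substrate, 15 min with compound, then 1x NADPH regen, 30–45 min RT dark. Glo detection 30 min, luminescence. Quinidine control.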
# [15] = target: Cytochrome P450 2C9 (Homo sapiens) (UniProt P11712); test: qHTS for inhibitors of CYP2C9 against the NCATS DSHEA and TCM libraries (AID 1919973);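 further: luminogenic pro-luciferin CYP2C9 substrate turned into luciferin with NADPH regeneration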
# Sequence of Cytochrome P450 2C9 (Homo sapiens) (P11712 whole entry, looked up): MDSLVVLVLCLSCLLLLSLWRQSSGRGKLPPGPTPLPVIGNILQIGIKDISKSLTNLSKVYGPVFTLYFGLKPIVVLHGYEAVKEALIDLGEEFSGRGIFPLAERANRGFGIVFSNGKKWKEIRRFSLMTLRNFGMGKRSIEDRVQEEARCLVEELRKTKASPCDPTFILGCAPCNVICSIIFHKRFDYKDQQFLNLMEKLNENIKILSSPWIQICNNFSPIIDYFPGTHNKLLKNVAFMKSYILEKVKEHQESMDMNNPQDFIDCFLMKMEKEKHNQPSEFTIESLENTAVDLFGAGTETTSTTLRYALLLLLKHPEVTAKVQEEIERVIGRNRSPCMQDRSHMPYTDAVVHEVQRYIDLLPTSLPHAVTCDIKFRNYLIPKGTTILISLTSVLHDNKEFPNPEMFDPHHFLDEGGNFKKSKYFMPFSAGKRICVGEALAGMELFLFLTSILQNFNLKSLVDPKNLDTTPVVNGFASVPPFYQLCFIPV
# Summary of the method: as §2
# [16] = target: Cytochrome P450 2C19 (Homo sapiens) (UniProt P33261); test: qHTS for inhibitors of CYP2C19 against the NCATS DSHEA and TCM libraries (AID 1919974);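 further: luminescence from luciferin released by CYP2C19 oxidation of a pro-luciferin substrate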
# Sequence of Cytochrome P450 2C19 (Homo sapiens) (P33261 whole entry, looked up): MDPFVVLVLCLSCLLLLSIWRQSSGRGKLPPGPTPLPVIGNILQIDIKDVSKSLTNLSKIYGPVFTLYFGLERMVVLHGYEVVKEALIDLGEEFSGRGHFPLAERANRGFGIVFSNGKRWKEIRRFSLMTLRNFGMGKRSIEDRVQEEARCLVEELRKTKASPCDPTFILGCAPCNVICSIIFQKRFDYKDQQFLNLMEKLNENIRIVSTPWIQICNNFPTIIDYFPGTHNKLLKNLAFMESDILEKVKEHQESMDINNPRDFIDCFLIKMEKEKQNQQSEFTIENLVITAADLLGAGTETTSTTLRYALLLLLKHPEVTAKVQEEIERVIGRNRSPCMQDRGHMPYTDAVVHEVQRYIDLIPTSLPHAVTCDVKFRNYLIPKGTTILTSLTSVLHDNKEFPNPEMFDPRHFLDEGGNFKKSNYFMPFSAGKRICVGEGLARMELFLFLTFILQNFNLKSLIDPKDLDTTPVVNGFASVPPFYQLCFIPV
# Summary of the method: as §2
# [17] = KB-3-1 P-gp reporter qHTS against the NCATS DSHEA and TCM libraries (AID 1919975)
# Summary of the method: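 Parental KB-3-1 cells, 500 cells/well, in DMEM with 10% FBS, exposed 72 h at 37 C to compounds in concentration-response. Viability read by CellTiter-Glo luminescence after 30 min at room temperature.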
# [18] = target: Cytochrome P450 1A2 (Homo sapiens) (UniProt P05177); test: qHTS for inhibitors of CYPIA2 against the NCATS DSHEA and TCM libraries (AID 1919976)
# Sequence of Cytochrome P450 1A2 (Homo sapiens) (P05177 whole entry, looked up): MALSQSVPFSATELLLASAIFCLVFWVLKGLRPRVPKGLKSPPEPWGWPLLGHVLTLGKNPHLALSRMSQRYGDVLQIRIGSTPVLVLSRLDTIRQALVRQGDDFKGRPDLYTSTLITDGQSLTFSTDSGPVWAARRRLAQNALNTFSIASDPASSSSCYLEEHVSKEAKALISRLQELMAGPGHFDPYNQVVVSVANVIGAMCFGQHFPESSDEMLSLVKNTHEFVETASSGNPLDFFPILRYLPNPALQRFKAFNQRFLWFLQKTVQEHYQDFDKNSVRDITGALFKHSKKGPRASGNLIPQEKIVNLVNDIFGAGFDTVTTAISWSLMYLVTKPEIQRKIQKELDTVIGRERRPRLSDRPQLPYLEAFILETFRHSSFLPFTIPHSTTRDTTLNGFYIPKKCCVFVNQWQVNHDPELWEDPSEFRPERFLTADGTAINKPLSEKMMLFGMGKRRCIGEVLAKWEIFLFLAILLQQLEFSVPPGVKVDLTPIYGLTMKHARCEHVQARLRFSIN
# Summary of the method: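 Luminescence read-out: pro-luciferin converted to D-luciferin by CYP1A2, detected with P450-Glo reagent after 30 min RT. Enzyme plus substrate got compounds for 15 min RT; NADPH regeneration solution (final 1x) started a 30-45 min reaction, light-protected.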
# [19] = qHTS Counterscreen for compound interference against the NCATS DSHEA and TCM libraries (AID 1919978); conditions: firefly luciferase detection reagent interference, luminescence;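 further: compounds preincubated with 1 µM D-luciferin or buffer before detection reagent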
# Summary of the method: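 Firefly luciferase detection reagent was added after compounds (19.5 nM–39.8 uM final) had been incubated 15 min at room temperature with 1 uM D-luciferin or with 100 mM phosphate buffer alone. Luminescence was read after 30 min at room temperature.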
# [20] = Dual reporter qHTS for agonist of Pregnane X Receptor (hPXR) against the NCATS DSHEA and TCM libraries: Fluorescence readout (AID 1920058)
# Summary of the method: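 Fluorescence read-out for cell viability: CellTiter-Fluor, 1 h at 37 °C, Ex/Em 405/540 nm. This followed ~24 h treatment of hPXR-Luc HepG2 cells with substances in agonist mode.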
structure (smiles),measurement,setting,value
NC(=O)c1ccccc1,outcome,[1],inactive
same,outcome,[2],inactive
same,Potency,[3],inactive
same,Potency,[4],inactive
same,Potency,[5],inactive
N[C@H]1CONC1=O,outcome,[1],inactive
same,Potency,[3],inactive
same,Potency,[4],inactive
same,Potency,[5],inactive
CCCc1c(-c2ccc(O)cc2)nn(-c2ccc(O)cc2)c1-c1ccc(O)cc1,activity,[6],-57.1%
same,activity,[7],-22%
same,Potency,[3],inactive
same,Potency,[4],inactive
same,Potency,[5],inactive
Cn1c(=O)c2[nH]c(-c3ccc(S(=O)(=O)O)cc3)nc2n(C)c1=O,activity,[6],-17.8%
same,activity,[7],-5.47%
same,Potency,[3],inactive
same,Potency,[4],10 µM (active)
same,Potency,[5],11.2 µM (active)
C=C1C[C@@]23CC[C@H]4[C@@](C)(CCC[C@@]4(C)C(=O)OC4OC(CO)C(O)C(O)C4O)[C@@H]2CC[C@]1(OC1OC(CO)C(O)C(O)C1OC1OC(CO)C(O)C(O)C1O)C3 (some centres undefined),outcome,[8],inactive
same,outcome,[9],inactive
same,outcome,[10],inactive
same,outcome,[11],inactive
same,outcome,[12],inactive
same,Potency,[3],inactive
same,Potency,[4],inactive
same,Potency,[5],inactive
same,outcome,[13],inactive
same,outcome,[14],inactive
same,outcome,[15],inactive
same,outcome,[16],inactive
same,outcome,[17],inactive
same,outcome,[18],inactive
same,max response,[19],4.65% (inactive)
same,outcome,[20],inactive
C=CCN1CCc2c(cc(O)c(O)c2Br)[C@@H](c2ccccc2)C1,activity,[6],-9.94%
same,activity,[7],-1.34%
same,Potency,[3],inactive
same,Potency,[4],inactive
same,Potency,[5],inactive
CO/N=C(\C(=O)N[C@@H]1C(=O)N2C(C(=O)O)=C(CSc3nc(=O)c(O)nn3C)CSC12)c1csc(N)n1 (some centres undefined),Potency,[3],inactive
same,Potency,[4],25.1 µM (active)
C[C@H](NC(=O)/C(C#N)=C/c1ccc(O)c(O)c1)c1ccccc1,activity,[6],-55.4%
same,activity,[7],-2.26%
same,Potency,[3],inactive
same,Potency,[4],inactive
same,Potency,[5],inactive
CCCC[C@@]1(C2CCCC2)Cc2cc(OCC(=O)O)c(Cl)c(Cl)c2C1=O,activity,[6],-66.3%
same,activity,[7],7.03%
same,Potency,[3],inactive
same,Potency,[4],inactive
same,Potency,[5],inactive
CN1Cc2sccc2C(c2ccc(O)c(O)c2)C1 (centres undefined),activity,[6],-9.55%
same,activity,[7],2.33%
same,Potency,[3],inactive
same,Potency,[4],inactive
same,Potency,[5],inactive
Fc1ccc(CN(C2=NCCN2)c2c(Cl)cccc2Cl)cc1,activity,[6],-23.8%
same,activity,[7],-2.64%
same,Potency,[3],inactive
same,Potency,[4],inactive
same,Potency,[5],inactive
O=C(O)C1=CC(=C(c2ccc(O)c(C(=O)O)c2)c2ccc(O)c(C(=O)O)c2)C=CC1=O,activity,[6],-4.1%
same,activity,[7],2.52%
same,Potency,[3],1.26 µM (active)
Brc1c(Br)c(Br)c2[nH]cnc2c1Br,activity,[6],-40.5%
same,activity,[7],-39.7%
same,Potency,[3],inactive
same,Potency,[4],inactive
same,Potency,[5],inactive
NCC(O)C1CCCCCCC1 (centres undefined),activity,[6],-12%
same,activity,[7],-45.1%
same,Potency,[3],inactive
same,Potency,[4],inactive
same,Potency,[5],inactive
CC(O)C(O)[C@H]1CNc2nc(N)[nH]c(=O)c2N1 (some centres undefined),activity,[6],-14.2%
same,activity,[7],-4.71%
same,Potency,[4],inactive
same,Potency,[5],inactive
